This passage reports binding signal results from article PMC7862700, “An all-to-all approach to the identification of sequence-specific readers for epigenetic DNA modifications on cytosine”.

Common to all, as to experiment: DAPPL (digital affinity profiling via proximity ligation, sequencing); 10 mM Tris-HCl pH 7.5, 50 mM NaCl, 1 mM DTT, 4% glycerol, room temperature, 30 min; GST-TFs on glutathione beads, 16-mer random dsDNA library, 0.1% formaldehyde crosslink after washing; high values mean tight binding
In experiment [1] the target is T1, FEV (Homo sapiens, UniProt Q99581 1-238).
T1 sequence: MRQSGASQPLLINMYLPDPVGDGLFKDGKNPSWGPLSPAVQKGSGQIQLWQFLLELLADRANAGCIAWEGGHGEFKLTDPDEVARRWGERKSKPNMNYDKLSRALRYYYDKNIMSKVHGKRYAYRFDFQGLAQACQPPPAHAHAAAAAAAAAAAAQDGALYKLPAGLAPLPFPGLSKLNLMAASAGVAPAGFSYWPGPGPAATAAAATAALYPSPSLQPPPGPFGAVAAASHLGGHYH
To be noted: protein: recombinant; tags: N-terminal GST; dsDNA, one strand shown. Put shortly:
(§1)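 Binding signal is given per hexamer as its read frequency for a factor divided by its frequency in the tag-only sample. GST-fused human transcription factors were expressed in yeast, captured on glutathione beads, barcoded with DNA and pooled with that sample, then incubated with 200 nmole of a 16-mer random double-stranded DNA library in Tris/NaCl/DTT/glycerol buffer for 30 min at room temperature. The pools were then washed, crosslinked, proximity-ligated, amplified by PCR and sequenced on an Illumina NextSeq500.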

Experiment [2] has as its target ETV5 (Homo sapiens, UniProt P41161 1-510). To be noted: protein: recombinant; tags: N-terminal GST; dsDNA, one strand shown. The essentials: as §1
In experiment [3] the target is HSF1 (Homo sapiens, UniProt Q00613 1-529). To be noted: protein: recombinant; tags: N-terminal GST; chain copies: 3; dsDNA, one strand shown. The essentials: as §1
Experiment [4] concerns the target T2, SPIC (Homo sapiens, UniProt Q8N5J4 1-248).
T2 sequence: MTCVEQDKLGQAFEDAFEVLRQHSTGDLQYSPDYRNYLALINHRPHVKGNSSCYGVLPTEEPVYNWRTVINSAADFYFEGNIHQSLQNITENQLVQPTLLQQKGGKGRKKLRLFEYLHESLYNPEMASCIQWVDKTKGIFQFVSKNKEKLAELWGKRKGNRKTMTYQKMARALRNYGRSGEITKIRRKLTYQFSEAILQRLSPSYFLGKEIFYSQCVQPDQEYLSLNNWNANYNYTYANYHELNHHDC
The following applies: protein: recombinant; tags: N-terminal GST; dsDNA, one strand shown. Put shortly:
as §1

Experiment [5] deals with ELF4 (Homo sapiens, UniProt Q99607 1-663). To be noted: protein: recombinant; tags: N-terminal GST; dsDNA, one strand shown. Put shortly: as §1
Experiment [6] has as its target T3, ELK4 (Homo sapiens, UniProt P28324-2 1-405).
T3 sequence: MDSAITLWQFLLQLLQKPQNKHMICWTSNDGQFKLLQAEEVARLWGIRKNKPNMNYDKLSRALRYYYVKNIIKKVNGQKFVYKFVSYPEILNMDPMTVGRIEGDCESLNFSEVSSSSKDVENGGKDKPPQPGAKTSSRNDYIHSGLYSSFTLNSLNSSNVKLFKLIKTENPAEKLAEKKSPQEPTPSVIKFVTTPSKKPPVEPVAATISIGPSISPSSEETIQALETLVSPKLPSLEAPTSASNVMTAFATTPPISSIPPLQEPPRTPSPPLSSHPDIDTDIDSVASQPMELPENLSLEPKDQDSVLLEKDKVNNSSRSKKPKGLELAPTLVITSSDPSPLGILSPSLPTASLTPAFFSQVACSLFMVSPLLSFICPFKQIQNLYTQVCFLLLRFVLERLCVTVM
To be noted: protein: recombinant; tags: N-terminal GST; dsDNA, one strand shown. Put shortly:
as §1

Experiment [7] has as its target T4, ETV2 (Homo sapiens, UniProt O00321 1-342).
T4 sequence: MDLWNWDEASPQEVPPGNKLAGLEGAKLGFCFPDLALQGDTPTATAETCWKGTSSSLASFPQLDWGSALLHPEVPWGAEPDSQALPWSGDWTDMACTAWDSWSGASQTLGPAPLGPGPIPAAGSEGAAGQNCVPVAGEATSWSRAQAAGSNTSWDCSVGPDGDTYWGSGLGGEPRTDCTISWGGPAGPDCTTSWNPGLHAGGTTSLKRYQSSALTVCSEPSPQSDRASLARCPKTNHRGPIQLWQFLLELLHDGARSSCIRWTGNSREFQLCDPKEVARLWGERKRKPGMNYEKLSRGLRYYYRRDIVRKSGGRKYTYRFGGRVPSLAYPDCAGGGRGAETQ
The following applies: protein: recombinant; tags: N-terminal GST; dsDNA, one strand shown. Put shortly:
as §1

The target of experiment [8] is T5, ELF3 (Homo sapiens, UniProt P78545 1-371).
T5 sequence: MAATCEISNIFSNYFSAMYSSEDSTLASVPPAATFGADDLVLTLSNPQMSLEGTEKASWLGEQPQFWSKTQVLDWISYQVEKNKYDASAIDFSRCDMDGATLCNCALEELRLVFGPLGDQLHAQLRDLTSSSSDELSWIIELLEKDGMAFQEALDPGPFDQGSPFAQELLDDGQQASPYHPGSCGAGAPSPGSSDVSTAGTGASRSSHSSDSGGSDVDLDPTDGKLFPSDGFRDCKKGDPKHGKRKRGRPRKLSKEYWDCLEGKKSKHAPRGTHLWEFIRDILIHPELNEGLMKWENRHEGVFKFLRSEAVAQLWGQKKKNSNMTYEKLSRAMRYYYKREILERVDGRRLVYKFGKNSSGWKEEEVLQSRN
The following applies: protein: recombinant; tags: N-terminal GST; dsDNA, one strand shown. The essentials:
as §1

The target in experiment [9] is CRX (Homo sapiens, UniProt O43186 1-299). To be noted: protein: recombinant; tags: N-terminal GST; dsDNA, one strand shown. The essentials: as §1
The target of experiment [10] is ETV1 (Homo sapiens, UniProt P50549 1-477). To be noted: protein: recombinant; tags: N-terminal GST; dsDNA, one strand shown. Put shortly:
as §1

The target of experiment [11] is T6, ERF (Homo sapiens, UniProt P50548 1-548).
T6 sequence: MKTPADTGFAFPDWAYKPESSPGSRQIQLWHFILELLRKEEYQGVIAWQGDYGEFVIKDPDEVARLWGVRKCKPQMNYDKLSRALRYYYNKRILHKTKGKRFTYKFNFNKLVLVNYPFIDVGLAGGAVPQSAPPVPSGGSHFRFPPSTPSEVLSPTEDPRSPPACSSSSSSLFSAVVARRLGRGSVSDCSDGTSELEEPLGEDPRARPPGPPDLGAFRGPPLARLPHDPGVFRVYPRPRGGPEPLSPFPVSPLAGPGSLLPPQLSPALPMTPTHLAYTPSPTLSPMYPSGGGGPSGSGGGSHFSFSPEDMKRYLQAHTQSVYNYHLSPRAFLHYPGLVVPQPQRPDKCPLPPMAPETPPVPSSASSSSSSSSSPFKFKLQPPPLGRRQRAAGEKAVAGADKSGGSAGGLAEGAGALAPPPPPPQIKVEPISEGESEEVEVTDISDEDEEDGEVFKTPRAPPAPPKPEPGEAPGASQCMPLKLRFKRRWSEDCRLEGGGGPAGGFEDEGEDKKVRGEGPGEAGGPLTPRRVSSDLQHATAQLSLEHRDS
To be noted: protein: recombinant; tags: N-terminal GST; dsDNA, one strand shown. The essentials:
as §1

For experiment [12], the target named is T7, ETV3L (Homo sapiens, UniProt Q6ZN32 1-361).
T7 sequence: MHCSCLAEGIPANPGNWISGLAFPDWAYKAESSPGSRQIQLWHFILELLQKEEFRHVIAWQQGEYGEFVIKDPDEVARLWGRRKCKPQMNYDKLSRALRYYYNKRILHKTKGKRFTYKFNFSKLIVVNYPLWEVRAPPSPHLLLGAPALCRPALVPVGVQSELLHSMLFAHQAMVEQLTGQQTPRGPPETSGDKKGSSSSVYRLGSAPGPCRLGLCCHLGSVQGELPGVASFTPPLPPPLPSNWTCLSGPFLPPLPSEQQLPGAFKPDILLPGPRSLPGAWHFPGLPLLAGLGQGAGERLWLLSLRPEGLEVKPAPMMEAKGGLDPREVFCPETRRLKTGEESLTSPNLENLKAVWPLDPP
To be noted: protein: recombinant; tags: N-terminal GST; dsDNA, one strand shown. Put shortly: as §1

The target in experiment [13] is T8, ETS2 (Homo sapiens, UniProt P15036 1-469).
T8 sequence: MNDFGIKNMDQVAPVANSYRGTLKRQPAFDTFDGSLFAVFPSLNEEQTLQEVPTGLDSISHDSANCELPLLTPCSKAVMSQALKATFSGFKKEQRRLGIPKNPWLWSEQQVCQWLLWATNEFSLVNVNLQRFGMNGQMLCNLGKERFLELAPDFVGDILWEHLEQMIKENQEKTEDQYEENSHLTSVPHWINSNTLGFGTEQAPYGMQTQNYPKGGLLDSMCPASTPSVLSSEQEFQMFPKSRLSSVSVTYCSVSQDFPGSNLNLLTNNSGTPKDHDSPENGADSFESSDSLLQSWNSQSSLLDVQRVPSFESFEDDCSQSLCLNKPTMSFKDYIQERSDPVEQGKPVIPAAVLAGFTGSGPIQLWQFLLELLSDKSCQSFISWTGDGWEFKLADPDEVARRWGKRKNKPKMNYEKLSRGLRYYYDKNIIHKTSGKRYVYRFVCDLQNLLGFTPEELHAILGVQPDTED
The following applies: protein: recombinant; tags: N-terminal GST; dsDNA, one strand shown. The essentials: as §1

The target in experiment [14] is T9, SPDEF (Homo sapiens, UniProt O95238 1-335).
T9 sequence: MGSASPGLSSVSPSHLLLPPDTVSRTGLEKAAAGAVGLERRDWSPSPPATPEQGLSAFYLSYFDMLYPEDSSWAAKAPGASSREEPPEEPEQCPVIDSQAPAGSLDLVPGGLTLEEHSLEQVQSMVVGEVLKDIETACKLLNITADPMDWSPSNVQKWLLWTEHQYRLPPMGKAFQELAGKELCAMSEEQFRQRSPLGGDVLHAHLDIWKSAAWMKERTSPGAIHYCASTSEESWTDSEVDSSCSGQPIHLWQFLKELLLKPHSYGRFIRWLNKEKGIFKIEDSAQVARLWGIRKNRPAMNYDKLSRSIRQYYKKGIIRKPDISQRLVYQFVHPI
To be noted: protein: recombinant; tags: N-terminal GST; dsDNA, one strand shown. Put shortly: as §1

Experiment [15] concerns the target T10, ETV7 (Homo sapiens, UniProt Q9Y603 1-341).
T10 sequence: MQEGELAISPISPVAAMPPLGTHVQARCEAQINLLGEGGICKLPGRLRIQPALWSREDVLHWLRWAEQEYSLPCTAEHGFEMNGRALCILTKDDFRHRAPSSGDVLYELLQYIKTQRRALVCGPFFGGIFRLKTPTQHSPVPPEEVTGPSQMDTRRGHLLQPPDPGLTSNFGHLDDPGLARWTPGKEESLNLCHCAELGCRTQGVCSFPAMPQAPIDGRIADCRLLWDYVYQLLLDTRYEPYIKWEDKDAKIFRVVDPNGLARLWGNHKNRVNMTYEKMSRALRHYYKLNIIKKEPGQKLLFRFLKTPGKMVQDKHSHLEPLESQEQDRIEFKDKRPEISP
To be noted: protein: recombinant; tags: N-terminal GST; dsDNA, one strand shown. The essentials: as §1

Experiment [16] deals with T11, ELF5 (Homo sapiens, UniProt Q9UKW6-2 1-255).
T11 sequence: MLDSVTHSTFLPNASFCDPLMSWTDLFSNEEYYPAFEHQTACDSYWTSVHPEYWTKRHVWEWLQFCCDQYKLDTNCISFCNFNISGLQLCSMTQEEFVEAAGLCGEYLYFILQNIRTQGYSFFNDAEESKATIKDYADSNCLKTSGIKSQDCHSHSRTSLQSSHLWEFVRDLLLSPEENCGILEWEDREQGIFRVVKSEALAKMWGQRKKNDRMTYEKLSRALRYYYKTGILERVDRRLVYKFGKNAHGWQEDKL
To be noted: protein: recombinant; tags: N-terminal GST; dsDNA, one strand shown. Put shortly:
as §1

Experiment [17] has as its target T12, ETV3 (Homo sapiens, UniProt P41162-2 1-143).
T12 sequence: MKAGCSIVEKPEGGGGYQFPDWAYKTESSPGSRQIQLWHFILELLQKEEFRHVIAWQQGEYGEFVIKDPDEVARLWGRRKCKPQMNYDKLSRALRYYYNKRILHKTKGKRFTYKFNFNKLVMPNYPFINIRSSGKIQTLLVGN
The following applies: protein: recombinant; tags: N-terminal GST; dsDNA, one strand shown. Put shortly: as §1

Experiment [18] addresses ETV6 (Homo sapiens, UniProt P41212 1-452). The following applies: protein: recombinant; tags: N-terminal GST; dsDNA, one strand shown. Put shortly:
as §1

ETV1, sequence (P50549 whole entry): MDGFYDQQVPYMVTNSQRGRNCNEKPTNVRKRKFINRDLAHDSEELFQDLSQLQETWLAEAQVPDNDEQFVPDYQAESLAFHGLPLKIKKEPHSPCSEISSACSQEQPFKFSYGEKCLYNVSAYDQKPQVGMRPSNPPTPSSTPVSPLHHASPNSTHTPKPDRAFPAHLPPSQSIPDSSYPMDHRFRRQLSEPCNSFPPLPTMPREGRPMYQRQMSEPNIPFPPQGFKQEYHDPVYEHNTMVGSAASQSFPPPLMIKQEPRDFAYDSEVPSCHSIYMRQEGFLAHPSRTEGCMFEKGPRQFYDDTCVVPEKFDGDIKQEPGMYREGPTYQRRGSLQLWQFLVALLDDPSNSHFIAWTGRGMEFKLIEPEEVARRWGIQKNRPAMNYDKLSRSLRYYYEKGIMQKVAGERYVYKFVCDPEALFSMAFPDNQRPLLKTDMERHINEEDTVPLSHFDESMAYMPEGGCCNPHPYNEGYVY
ETV5, sequence (P41161 whole entry): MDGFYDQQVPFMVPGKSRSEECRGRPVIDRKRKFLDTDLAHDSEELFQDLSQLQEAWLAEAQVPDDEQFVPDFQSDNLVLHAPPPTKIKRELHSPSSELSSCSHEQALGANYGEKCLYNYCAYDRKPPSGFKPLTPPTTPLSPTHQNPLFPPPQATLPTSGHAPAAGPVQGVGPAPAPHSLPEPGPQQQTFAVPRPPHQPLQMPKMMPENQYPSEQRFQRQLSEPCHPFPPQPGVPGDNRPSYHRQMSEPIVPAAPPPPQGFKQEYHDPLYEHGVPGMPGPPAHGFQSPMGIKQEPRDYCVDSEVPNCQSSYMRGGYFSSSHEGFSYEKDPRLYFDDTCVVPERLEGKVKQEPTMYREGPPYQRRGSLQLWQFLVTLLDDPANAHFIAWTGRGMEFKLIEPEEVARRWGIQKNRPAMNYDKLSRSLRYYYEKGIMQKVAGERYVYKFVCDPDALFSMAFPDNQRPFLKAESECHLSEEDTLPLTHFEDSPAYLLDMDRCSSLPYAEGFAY
ETV6, sequence (P41212 whole entry): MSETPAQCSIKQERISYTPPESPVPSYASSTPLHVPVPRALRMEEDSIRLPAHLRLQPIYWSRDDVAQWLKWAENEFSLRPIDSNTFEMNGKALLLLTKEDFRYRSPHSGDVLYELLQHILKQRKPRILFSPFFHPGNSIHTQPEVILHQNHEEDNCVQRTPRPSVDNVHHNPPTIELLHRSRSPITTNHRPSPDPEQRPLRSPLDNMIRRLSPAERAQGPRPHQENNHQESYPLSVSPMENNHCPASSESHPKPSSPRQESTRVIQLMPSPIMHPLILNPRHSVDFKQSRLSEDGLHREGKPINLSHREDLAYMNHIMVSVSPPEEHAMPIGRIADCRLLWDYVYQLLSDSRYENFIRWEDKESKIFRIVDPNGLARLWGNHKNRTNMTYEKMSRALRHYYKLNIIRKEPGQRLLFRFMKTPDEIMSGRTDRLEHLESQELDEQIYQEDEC
HSF1, sequence (Q00613 whole entry): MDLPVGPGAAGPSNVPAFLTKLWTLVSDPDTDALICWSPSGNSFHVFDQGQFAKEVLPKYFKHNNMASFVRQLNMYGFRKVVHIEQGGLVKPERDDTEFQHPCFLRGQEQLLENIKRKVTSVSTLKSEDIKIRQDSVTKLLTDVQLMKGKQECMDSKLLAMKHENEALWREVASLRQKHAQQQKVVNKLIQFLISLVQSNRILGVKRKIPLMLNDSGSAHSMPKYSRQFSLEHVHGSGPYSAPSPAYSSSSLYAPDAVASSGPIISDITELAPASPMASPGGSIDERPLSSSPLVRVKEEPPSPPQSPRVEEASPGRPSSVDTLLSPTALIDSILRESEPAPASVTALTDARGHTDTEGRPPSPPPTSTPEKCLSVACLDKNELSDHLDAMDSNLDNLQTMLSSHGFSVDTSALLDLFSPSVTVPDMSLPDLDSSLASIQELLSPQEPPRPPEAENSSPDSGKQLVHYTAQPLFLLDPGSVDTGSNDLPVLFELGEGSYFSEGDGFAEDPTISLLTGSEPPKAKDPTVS
ELF4, sequence (Q99607 whole entry): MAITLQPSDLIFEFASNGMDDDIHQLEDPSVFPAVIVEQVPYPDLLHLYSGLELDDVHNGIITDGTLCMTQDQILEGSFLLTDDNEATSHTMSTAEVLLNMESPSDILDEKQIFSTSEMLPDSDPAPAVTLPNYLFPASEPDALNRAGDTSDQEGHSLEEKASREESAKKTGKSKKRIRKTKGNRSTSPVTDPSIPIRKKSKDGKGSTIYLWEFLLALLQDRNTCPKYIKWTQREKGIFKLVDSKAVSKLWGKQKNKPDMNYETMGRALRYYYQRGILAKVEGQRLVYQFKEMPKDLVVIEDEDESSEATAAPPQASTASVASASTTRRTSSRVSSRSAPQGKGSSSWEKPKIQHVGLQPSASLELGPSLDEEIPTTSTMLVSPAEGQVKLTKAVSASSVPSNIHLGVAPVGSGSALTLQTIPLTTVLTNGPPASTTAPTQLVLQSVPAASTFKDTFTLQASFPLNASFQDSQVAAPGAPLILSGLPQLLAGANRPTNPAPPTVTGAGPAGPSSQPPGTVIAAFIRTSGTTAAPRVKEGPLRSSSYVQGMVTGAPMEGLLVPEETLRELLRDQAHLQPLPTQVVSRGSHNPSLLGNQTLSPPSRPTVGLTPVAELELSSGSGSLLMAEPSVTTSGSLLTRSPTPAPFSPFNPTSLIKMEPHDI
CRX, sequence (O43186 whole entry): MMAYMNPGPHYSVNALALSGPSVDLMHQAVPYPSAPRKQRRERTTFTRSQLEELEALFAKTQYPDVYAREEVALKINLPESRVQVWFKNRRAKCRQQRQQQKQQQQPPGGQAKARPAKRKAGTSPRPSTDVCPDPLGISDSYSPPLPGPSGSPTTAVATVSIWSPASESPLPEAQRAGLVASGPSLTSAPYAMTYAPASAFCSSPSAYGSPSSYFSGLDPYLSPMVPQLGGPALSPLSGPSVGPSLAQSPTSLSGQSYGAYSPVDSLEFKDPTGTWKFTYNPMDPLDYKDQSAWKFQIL

TTTTCA: the binding signal in experiment [1] was 1.17 fold enrichment (6-mer frequency, TF over GST control); in experiment [2], 1.2 fold enrichment (6-mer frequency, TF over GST control); in [3], 1.14 fold enrichment (6-mer frequency, TF over GST control); in experiment [4], 1.22 fold enrichment (6-mer frequency, TF over GST control); in experiment [5], 1.27 fold enrichment (6-mer frequency, TF over GST control); in experiment [6], 1.2 fold enrichment (6-mer frequency, TF over GST control). Further, the binding signal was 1.24 fold enrichment (6-mer frequency, TF over GST control) in experiment [7]; 1.31 fold enrichment (6-mer frequency, TF over GST control) in [8]; 1.28 fold enrichment (6-mer frequency, TF over GST control) in experiment [9]; 1.22 fold enrichment (6-mer frequency, TF over GST control) in [10]; 1.24 fold enrichment (6-mer frequency, TF over GST control) in experiment [11]; 1.26 fold enrichment (6-mer frequency, TF over GST control) in experiment [12]. Further, the binding signal was 1.14 fold enrichment (6-mer frequency, TF over GST control) in experiment [13]; 1.18 fold enrichment (6-mer frequency, TF over GST control) in [14]; 1.26 fold enrichment (6-mer frequency, TF over GST control) in [15]; 1.25 fold enrichment (6-mer frequency, TF over GST control) in [16]; 1.31 fold enrichment (6-mer frequency, TF over GST control) in [17]; 1.21 fold enrichment (6-mer frequency, TF over GST control) in [18].
